Screening data deposited in PubChem BioAssay by National Center for Advancing Translational Sciences (NCATS).
This is a sample that favours compounds with a hit; in the whole collection about 7.8% have one here.
MARV entry inh – inhibitors of Marburg virus binding or cell entry. Marburg virus pseudotyped entry inhibition, cell reporter. Potency, µM (series often up to 37.8 µM), without a hit: at the highest dose activity change, negative = inhibition, actives largely listed as inhibitors. 300,000 compounds, 1.8% hits; calls by dose curve; tested in HEK293 cells; note: potency is the fitted concentration of half-maximal effect
Vaccinia Venus – vaccinia inhibition (Venus reporter); Vaccinia virus Venus reporter expression, fluorescence; Potency, µM (doses to about 36.5 µM), for the others: at the top dose activity change, negative = inhibition, hits mostly inhibitors; 330,000 compounds, 0.46% hits; calls by dose curve; tested in A549 cells; note: potency is the fitted concentration of half-maximal effect; nearly all actives have a fitted effect of over 30% in size
VACV mCherry inh – inhibitors of vaccinia virus infection (mCherry reporter signal) | Potency, µM (highest dose often 36.5 µM), for inactives: at the top dose activity change, negative = inhibition, usual class: inhibitors | 310,000 compounds, 0.63% hits | Vaccinia virus mCherry reporter infection, fluorescence | AID 720579; calls by dose curve; tested in A549 cells; note: potency is the fitted concentration of half-maximal effect; nearly all actives have a fitted effect of over 35% in size
HCV inhibitor – inhibitors of hepatitis C virus infection; Huh7.5.1 HCVcc-Cre infection, luciferase reporter, 44 h; Potency, µM (top dose mostly 41.8 µM), inactives show top-dose activity change, negative = inhibition, hits mostly inhibitors; 340,000 compounds, 3.4% hits; AID 651820; active = well fitted inhibition curve with a large enough effect; inconclusive = small, poorly fitted or top-dose-only effect, or another doubt; inactive = no such curve, though single readings can be large or run the other way; note: potency is the fitted concentration of half-maximal effect
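Cells seeded at 1,000/well and cultured 4 h, then compounds added followed by HCVcc-Cre virus (~0.5 moi). After 44 h further culture, luciferase substrate was added, plates held 15 min at room temperature, and luminescence read for 15 sec.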
Lassa entry inh – blocks Lassa virus binding to or entry into cells. AID 540256. Lassa virus pseudotype entry inhibition, cell reporter. Potency, µM (doses to about 37.9 µM), for inactives: top-dose activity change, negative = inhibition, actives largely listed as inhibitors. 300,000 compounds, 1.2% hits; calls by dose curve; tested in HEK293 cells; note: potency is the fitted concentration of half-maximal effect; nearly all actives have a fitted effect of over 50% in size
HCMV antiviral – human cytomegalovirus inhibition; HFF cells, HCMV-luciferase reporter, 72 h; stronger effect = lower value; activity change, negative = inhibition, % at 57.5 µM; 410,000 compounds, 4.5% hits; AID 1259415; in the data active = activity change below about -60%; inconclusive = no clear call, values can overlap the other calls; inactive = above about -39%
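Cell-based, HFFs, 1000 cells/well, 16 h 37C; cpds in DMSO + HCMV-luc, MOI 1 PFU/cell; 72 h 37C; OneGlo luminescence after 5 min RT; norm. to buffer vs Salinomycin 10uM.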
Starred values were filed as active, the others as inactive; i = inactive; ? = inconclusive; · = not tested or not shown; ! = repeats disagree; [ ] = dose if it differs, or a comment. % is set by controls: 0 for no effect and ±100 for the full control effect.

SMILES | MARV entry inh | Vaccinia Venus | VACV mCherry inh | HCV inhibitor | Lassa entry inh | HCMV antiviral
Cc1cccc(COCC(Cc2ccccc2)N2CCN(C(=O)c3cccc(Cl)c3)CCC2=O)c1 (stereo not given) | -13% | ? | i | ? | 5.2µM* | 3
CCOc1ccccc1NC(=O)c1ccc2c(Cl)c3c(nc2c1)CCCC3 | 18%[46.1 µM] | -1% | -11% | · | 9%[46.1 µM] | -8
CC(C)Oc1ccc(CNC(=O)c2cnc3sc(N4CCCC4)nn3c2=O)cc1 | · | -7% | -13% | · | ? | -1
Cc1ccc(S(=O)(=O)Nc2ncnc3sc(C)c(C)c23)cc1 | -8% | -9% | -15% | -16% | -8% | 0
O=C(Nc1cc(F)ccc1F)N1C[C@H]2[C@@H](c3ccccc31)[C@H](CO)N2C(=O)c1ccccc1 | · | · | · | · | · | 42
CCOC(=O)N1CCN(C(=O)CCC(=O)c2ccc(OCC)cc2)CC1 | 13%[46.1 µM] | 2% | -10% | 10% | 11µM* | -28
CC(=O)COc1ccc2c3c(c(=O)oc2c1C)CCCCC3 | ? | ? | -3% | 11µM* | ? | ?
CCn1c(COc2ccc(=O)n(-c3ccccc3)n2)nnc1SCc1ccccc1C | -20% | · | · | 17% | -16% | -65*
COc1ccccc1-c1ccc([C@@H]2C[C@H]3[C@H](CON3C)CN2CC2CCCCC2)cc1 | · | · | · | · | · | -16
CCCc1nccn1S(=O)(=O)c1cc(Br)ccc1OC | · | -9% | 0% | · | 13%[46.1 µM] | 3
Cc1ccc(OCc2ccc(Br)cc2)c([N+](=O)[O-])n1 | · | · | · | · | · | -9
CC(=O)NC(c1cccs1)c1cc([N+](=O)[O-])c2cccnc2c1O (stereo not given) | ? | ? | ? | 13µM* | ? | ?
CCCCNC(=O)c1nc2ccccc2nc1-c1cccc(OC(F)(F)F)c1 | · | · | · | · | · | 50
Cc1cc(N2CCN(C)CC2)nc2ccc(NC(=O)Nc3ccccc3Br)cc12 | · | -17% | -23% | · | ? | -95*
O=C(Nc1nc2c(s1)CCCC2)C1COc2ccccc2O1 (stereo not given) | ? | -15% | i | ? | 5.8µM* | -15
CCC[C@H](CN[C@@H](CNC)[C@H](C)CC)NCCc1cc(C(F)(F)F)cc(C(F)(F)F)c1 | · | 20µM* | ? | ? | · | -78*
CCc1ccc(C2c3[nH]c4ccccc4c3CCN2C(=O)c2ccc(=O)n(C)n2)cc1 (stereo not given) | 11µM* | -16% | -10% | 0% | ? | 36
Cc1ccccc1Cn1nnc(-c2ccc(F)cc2)n1 | 10%[46.1 µM] | -13% | -16% | -7% | ? | -75*
Cn1nc(C(C)(C)C)cc1C(=O)NCc1cc(F)cc2c1OCOC2 | · | · | · | ? | · | -72*
O=[N+]([O-])c1ccc(O)c(/C=N/Nc2nn[nH]n2)c1 | 14%[46.1 µM] | -9% | i | 3% | -26%[46.1 µM] | 29
Nc1[nH]nc2nc3ccccc3cc12 | ? | 11% | i | 18% | 20% | -21
COc1ccc(C2=Nn3c(nnc3-c3ccccc3Cl)SC2)cc1OC1CCOC1 (stereo not given) | · | · | · | · | · | 20
O=C(Cn1cnc2onc(-c3ccc(F)cc3)c2c1=O)Nc1cccc(C(F)(F)F)c1 | · | -8% | -16% | · | 4%[46.1 µM] | -17
O=C(COC(=O)c1ccc(O)cc1O)NC12CC3CC(CC(C3)C1)C2 | · | · | · | 13µM* | · | 7
CC(=O)Nc1ccccc1-c1nc(CNC(=O)c2ccc(-c3ccccc3F)cc2)c(C)o1 | · | -22% | -24% | · | · | ·
SMILES | MARV entry inh | Vaccinia Venus | VACV mCherry inh | HCV inhibitor | Lassa entry inh | HCMV antiviral
COc1ccccc1CCNC(=O)C(=O)NCC(c1cccs1)S(=O)(=O)c1ccc(C)cc1 (stereo not given) | · | -25% | -29% | · | -12%[46.1 µM] | -26
Cc1oc2ncn(CC(C)C)c(=O)c2c1C(=O)N(Cc1ccccc1)C(C)C | · | -9% | i | · | 10%[46.1 µM] | 20
COc1ccc(-c2nnc(SCC(=O)c3cc(C)n(Cc4cccs4)c3C)o2)cc1 | -1% | -4% | -9% | 1% | 18% | -18
CC1(Oc2ccccc2)CCN(Cc2ccc(-c3ccccn3)cc2)C1 (stereo not given) | · | 1% | 12% | · | · | -37
COc1ccc2[nH]cc(CCNC(=O)c3ccccc3Cl)c2c1 | 2%[46.1 µM] | -4% | ? | 5% | -10% | -84*
CSc1ccc(CNC(=O)c2ccc(NC(=O)c3nsc4ccccc34)cc2)cc1 | · | -5%[7.34 µM] | -8%[7.34 µM] | · | 6%[46.1 µM] | -96*
COc1cc2c(cc1NC(=O)CSc1cccc[n+]1[O-])oc1ccccc12 | -9% | -10% | i | ? | 12% | 9
COc1ccc(-n2c(C)cc(C(=O)Cn3nc(C(=O)O)c4ccccc4c3=O)c2C)cc1 | 17% | -12% | -17% | -11% | 9% | -33
COc1cccc(NC(=O)CSC2=Nc3ccccc3C3=NC(CCC(=O)NCCc4ccccc4)C(=O)N23)c1 (stereo not given) | · | ? | ? | · | -10%[46.1 µM] | -68*
CCOC(=O)C1CCN(c2c([N+](=O)[O-])c(C(Cl)Cl)nn2-c2ccccc2)CC1 | -13% | -9% | -17% | -25% | 9.2µM* | 19
Cc1ccc(C)c(N2CCN(C(=O)CCCN3C(=S)NC(C)(C)CC3C)CC2)c1 (stereo not given) | ? | -27% | -9% | 10µM* | ? | -64*
CCC[C@H]1[C@@H](NS(=O)(=O)c2ccc([N+](=O)[O-])cc2)CC[C@@]23CCCN2C(=O)CCC[C@@H]13 | · | · | · | · | · | -7
CCc1ccc(/C=C2\SC(=S)N(CCCC(=O)Nc3ccccn3)C2=O)cc1 | ? | 5% | · | -4% | 11µM* | -103*
CC1CN(C(=O)CCC(=O)Nc2cc(F)ccc2F)c2ccccc2S1 (stereo not given) | · | -12% | -9% | · | -3%[46.1 µM] | -78*
COc1ccc(-c2cc(=O)c3cc(O)ccc3o2)cc1 | · | -8% | -8% | 5.6µM* | · | 118
S=c1[nH]nc(-c2ccncc2)n1/N=C/C=C/c1ccccc1 | ? | -19% | -29% | 6% | 0% | -9
CC[C@]12c3[nH]c4ccc(Cl)cc4c3CCN1C(=O)[C@@H](CC(=O)NCCN1CCOCC1)C[C@@H]2C(=O)N1CCN(C(=O)c2ccco2)CC1 | · | -6% | -24% | -1% | · | -28
Cc1cccc(/C=C2/S/C(=N/N=C3\CC4CCC3(C)C4(C)C)NC2=O)c1 (stereo not given) | ? | 1% | · | ? | 14µM* | -7
CCC(CC)NCc1ccc2c(c1)c1ccccc1n2CC | ? | · | · | 13µM* | ? | -33
CCOc1ccccc1NC(=O)Nc1nnc(N(C)Cc2ccccc2)s1 | 1%[46.1 µM] | 2% | -7% | · | 16%[46.1 µM] | -19
COC(=O)c1ccc(-n2c(C)cc(C(=O)CSc3ccc(NC(C)=O)cc3)c2C)cc1 | ? | -14% | -19% | -18% | ? | 4
COc1ccc(NC(=O)C2=C(C)Nc3nc(SCc4ccc(Cl)cc4)nn3C2c2cccc(OC)c2OC)cc1 (stereo not given) | · | -8% | -16% | · | -28%[46.1 µM] | ?
